Hits are enriched below; roughly 6.7% of the tested compounds scored in any of these assays.
C diff HTS: C. difficile growth inhibition; Clostridium difficile clinical isolate growth, OD600, 24 h; active compounds read low; growth activity, negative = inhibition, % at 16 µg/mL (by protocol); 0.25% of 86,000 active; AID 1259249;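 active = mean growth activity at or below -80% and every replicate also at or below -80%; inconclusive = mean at or below -80% but some replicate above -80%; inactive = mean growth activity above -80%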
Pf Dd2 growth: P. falciparum Dd2 growth inhibition; SYBR Green, 72 h; active compounds read low; activity change, % at 10 µM; 2.3% of 94,000 active; AID 1159554; in the data active = activity change below about -80%; inconclusive = no clear call, values can overlap the other calls
T cruzi growth-1: inhibitors of T. cruzi proliferation | inhibition, % at 8.34 µM | 5.9% of 77,000 active | T. cruzi beta-gal in NIH3T3, GalScreen luminescence, 90 h;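 active = mean inhibition above about 93%, with at least 55% of replicates each passing it, limit read from the data, passing the limit was not always enough; inconclusive = only one of those two conditions holds; inactive = neither condition holds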
T cruzi growth-2: blocks T. cruzi growth in NIH3T3 host cells; shares compounds with T cruzi growth-1; T. cruzi beta-gal in NIH3T3, GalScreen luminescence, 90 h; inhibition, % at 8.35 µM; 72% of 5,600 active; AID 651739;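 active = mean replicate inhibition above about 95% and at least 55% of replicates individually reaching it, limit read from the data; inconclusive = only one of the two criteria is met; inactive = neither criterion is met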
T cruzi growth-3: inhibitors of T. cruzi proliferation; inhibition, % at 2.09 µM; T. cruzi beta-gal in NIH3T3, GalScreen luminescence, 90 h; 21% of 5,600 active; shares compounds with T cruzi growth-1;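 active = mean inhibition above about 95%, with at least 55% of replicates also reaching it, limit read from the data; inconclusive = meets just one of the two conditions; inactive = meets neither condition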
NIH3T3 tox: kills mouse NIH/3T3 fibroblasts; 14% of 5,600 active; NIH/3T3 viability, CellTiter-Glo ATP luminescence, 90 h; shares compounds with T cruzi growth-1; cytotoxicity (signal decrease), % at 8.35 µM;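 active = mean signal decrease across replicates above about 35% based on untreated-well scatter, with enough replicates individually passing, limit read from the data; inconclusive = no rule stated though some were filed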
NIH3T3 tox 2: cytotoxicity in mouse NIH/3T3 fibroblasts; 56% of 5,600 active; AID 651744; NIH/3T3 viability, CellTiter-Glo ATP luminescence, 90 h; shares compounds with T cruzi growth-1; inhibition, % at 24.9 µM;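 active = mean loss of cell viability signal at or above a set limit, and enough replicates individually reaching it; inconclusive = meets only the mean limit or only the replicate share; inactive = meets neither condition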
Large screens that a line does not name were inactive (follow-up assays come after a bar, where shown).

CCCN(C)C[C@@H]1Oc2cc(C#Cc3ccccc3OC)ccc2S(=O)(=O)N([C@@H](C)CO)C[C@@H]1C	none
OC[C@@H]1[C@H](c2ccc(C#CC3(O)CCCC3)cc2)[C@H]2CN(Cc3ccncc3)CCCCN12	none
CCCN(C)C[C@@H]1OCCCC[C@@H](C)Oc2ccc(NS(=O)(=O)c3ccc(F)cc3)cc2C(=O)N([C@H](C)CO)C[C@@H]1C	none
CC(C)NC(=O)N(C)C[C@H]1OCCCC[C@@H](C)Oc2ccc(NC(=O)CCCN(C)C)cc2C(=O)N([C@@H](C)CO)C[C@H]1C	none
COc1ccc(C#Cc2ccc([C@H]3[C@@H](CO)N4CCCCN(Cc5ccncc5)C[C@@H]34)cc2)cc1	none
OC[C@H]1[C@H](c2ccc(-c3ccccc3)cc2)[C@H]2CN(CCC(F)(F)F)CCCCN21	none
COc1ccc(NC(=O)Nc2ccc3c(c2)C(=O)N([C@@H](C)CO)C[C@H](C)[C@@H](CN(C)S(=O)(=O)c2ccc(Cl)cc2)OCCCC[C@H](C)O3)cc1	T cruzi growth-1 113 | T cruzi growth-2 105 | T cruzi growth-3 96 | NIH3T3 tox inactive | NIH3T3 tox 2 inactive
N#C[C@H]1[C@H](c2ccc(C#CC3CC3)cc2)[C@@H](CO)N1S(=O)(=O)c1ccccc1	T cruzi growth-1 96.6 | T cruzi growth-2 100.0 | T cruzi growth-3 102.8 | NIH3T3 tox inactive | NIH3T3 tox 2 inactive
C[C@@H]1CCCCO[C@@H](CN(C)CC2CC2)[C@@H](C)CN([C@H](C)CO)C(=O)c2cc(NC(=O)Nc3ccc(C(F)(F)F)cc3)ccc2O1	T cruzi growth-1 98.0 | T cruzi growth-2 98.6 | T cruzi growth-3 107.3 | NIH3T3 tox inactive | NIH3T3 tox 2 100.6
COc1cccc(NC(=O)N(C)C[C@H]2Oc3cc(C#CC4(O)CCCC4)ccc3S(=O)(=O)N([C@@H](C)CO)C[C@@H]2C)c1	none (no result: T cruzi growth-1)
COc1ccccc1NC(=O)N1CCCCN2[C@H](C1)[C@@H](c1ccc(-c3cccc(C#N)c3)cc1)[C@@H]2CO	none
C[C@H](CO)N1C[C@H](C)[C@@H](CN(C)Cc2ccc(C(=O)Nc3ccccc3N)cc2)Oc2ccc(N(C)C)cc2CC1=O	T cruzi growth-1 122 | T cruzi growth-2 102 | T cruzi growth-3 inactive | NIH3T3 tox 37 | NIH3T3 tox 2 76
CNC[C@@H]1OCCCC[C@H](C)Oc2ccc(NC(=O)Nc3cccc4ccccc34)cc2C(=O)N([C@H](C)CO)C[C@@H]1C	none
C[C@@H]1CN([C@H](C)CO)C(=O)c2cccc(NS(=O)(=O)c3ccccc3)c2O[C@H]1CN(C)C(=O)Nc1ccccc1	none
COc1ccccc1S(=O)(=O)N[C@H]1CC[C@H](CCNC(=O)C2CCCC2)O[C@H]1CO	none (no result: T cruzi growth-1)
C[C@@H]1CN([C@H](C)CO)C(=O)c2cc(NS(=O)(=O)c3ccc(F)cc3)ccc2O[C@@H](C)CCCCO[C@H]1CN(C)S(=O)(=O)c1ccc(Cl)cc1	T cruzi growth-1 inconclusive | T cruzi growth-2 105 | T cruzi growth-3 113 | NIH3T3 tox inactive | NIH3T3 tox 2 inactive
Cc1ccc(-c2ccc3c(c2)O[C@H](CN(C)Cc2ccncc2)[C@@H](C)CN([C@@H](C)CO)S3(=O)=O)cc1	T cruzi growth-1 124 | T cruzi growth-2 103 | T cruzi growth-3 104 | NIH3T3 tox 69 | NIH3T3 tox 2 103
C[C@H]1CN([C@@H](C)CO)C(=O)c2cccc(NS(=O)(=O)c3ccccc3)c2O[C@H]1CN(C)C(=O)Nc1ccc2c(c1)OCO2	none
Cc1ccc(S(=O)(=O)Nc2ccc3c(c2)C(=O)N([C@H](C)CO)C[C@@H](C)[C@@H](CN(C)S(=O)(=O)c2ccc(Cl)cc2)OCCCC[C@@H](C)O3)cc1	Pf Dd2 growth -85, T cruzi growth-1 119 | T cruzi growth-2 103 | T cruzi growth-3 115 | NIH3T3 tox inactive | NIH3T3 tox 2 inactive
CN(C)CC(=O)N1[C@H](C(=O)NC2CCC2)[C@@H](CO)[C@@H]2Cn3c(ccc(-c4ccccc4)c3=O)[C@@H]21	T cruzi growth-1 active (no result: Pf Dd2 growth) | T cruzi growth-2 inactive | T cruzi growth-3 inactive | NIH3T3 tox inactive | NIH3T3 tox 2 inactive
O=C(C[C@@H]1C[C@H]2c3cc(NC(=O)Nc4ccc(F)cc4)ccc3O[C@H]2[C@@H](CO)O1)NCC1CC1	none
CO[C@H]1CN(C)C(=O)c2cc(NC(=O)C3CCC3)ccc2OC[C@H](C)N(Cc2cccnc2)C[C@@H]1C	none (no result: C diff HTS)
N#C[C@H]1[C@H](c2ccc(C#Cc3ccc(F)cc3)cc2)[C@H](CO)N1C(=O)Nc1ccc(F)cc1	none
C[C@@H]1CN([C@@H](C)CO)C(=O)Cc2cc(NC(=O)Cc3ccccc3)ccc2O[C@@H]1CN(C)S(=O)(=O)c1ccc(F)cc1	none
O=C(c1ccccc1F)N1CC2(C1)[C@H](c1ccccc1)[C@@H](CO)N2CC1CCOCC1	none (no result: T cruzi growth-1)
C[C@@H]1CN([C@@H](C)CO)C(=O)Cc2cc(NC(=O)CCCCCC(=O)Nc3ccccc3N)ccc2O[C@@H]1CN(C)S(=O)(=O)c1ccc(F)cc1	none
O=S(=O)(Cc1ccccc1)N1CCCCN2[C@@H](CO)[C@H](c3ccc(C#Cc4ccccc4)cc3)[C@@H]2C1	T cruzi growth-1 117 | T cruzi growth-2 100 | T cruzi growth-3 inactive | NIH3T3 tox 51 | NIH3T3 tox 2 106
C[C@H](CO)N1C[C@H](C)[C@H](CN(C)C(=O)NC2CCCCC2)OCc2cnnn2CCCC1=O	none
O=C(c1ccc(F)cc1)N1CCCCN2[C@H](CO)[C@@H](c3ccc(-c4ccccc4)cc3)[C@@H]2C1	none
C[C@@H]1CN([C@H](C)CO)C(=O)Cc2cc(NC(=O)c3ccncc3)ccc2O[C@@H]1CN(C)Cc1ccc(Oc2ccccc2)cc1	none
C[C@@H]1CN([C@H](C)CO)C(=O)c2cc(NC(=O)Cc3cn(C)c4ccccc34)ccc2O[C@H]1CN(C)S(=O)(=O)c1ccc(Cl)cc1	none
COCC#Cc1ccc2c(c1)O[C@@H](CN(C)Cc1ccccc1F)[C@@H](C)CN([C@H](C)CO)S2(=O)=O	none
N#C[C@H]1[C@@H](c2ccc(-c3ccccc3)cc2)[C@H](CO)N1C(=O)Cc1ccccc1	T cruzi growth-1 104.4 | T cruzi growth-2 110.3 | T cruzi growth-3 inactive | NIH3T3 tox inactive | NIH3T3 tox 2 31.5
N#C[C@@H]1[C@@H](c2ccc(C#Cc3ccccc3F)cc2)[C@H](CO)N1C(=O)C1CCCC1	none (no result: T cruzi growth-1)
C[C@H](CO)N1C[C@H](C)[C@@H](CN(C)C(=O)c2ccncc2)Oc2ncc(C#CC3CCCC3)cc2C1=O	none (no result: C diff HTS, T cruzi growth-1)
O=C(C[C@H]1C[C@@H]2c3cc(NC(=O)Nc4ccc(C(F)(F)F)cc4)ccc3O[C@@H]2[C@@H](CO)O1)NCc1cc(F)ccc1F	T cruzi growth-1 156 | T cruzi growth-2 inactive | T cruzi growth-3 inactive | NIH3T3 tox inactive | NIH3T3 tox 2 inactive
CCC(=O)N(C)C[C@H]1Oc2cc(C#CCC(C)C)ccc2S(=O)(=O)N([C@H](C)CO)C[C@@H]1C	none
C/C=C/c1ccc([C@H]2[C@@H](CO)N(C(=O)NC3CCCC3)[C@H]2C#N)cc1	none
C[C@@H]1CCCCO[C@@H](CN(C)S(=O)(=O)c2ccc(Cl)cc2)[C@@H](C)CN([C@@H](C)CO)C(=O)c2cc(NS(=O)(=O)c3ccc(Cl)cc3)ccc2O1	none

Assay outcomes (PubChem BioAssay)
